Source: PubChem BioAssay (National Center for Advancing Translational Sciences (NCATS))
RECQ1 inh-1: blocks DNA unwinding by human RECQ1; P46063; RECQ1 DNA unwinding, red fluorescence kinetic read; Potency, µM (titrated, usually from 57.3 µM), for the others: top-dose activity, negative = inhibition, most hits filed as inhibitors; hit rate 0.54% among 240,000; AID 2549;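 note: plate controls were vehicle for no effect and no enzyme for full effect; nearly all actives have a fitted effect of over 30% in size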
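RECQ1T1 50 nM; forked duplex (20 bp + 30-nt ss tails) 200 nM, ATP 2 mM final; pH 8.0, 2 mM MgCl2, 2.5 ug/ml poly(dI-dC); 15 min compound preincubation; discontinuous kinetic read over 2 h at RT.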
APEX1 inh: inhibitors of human APE1 endonuclease; recombinant APE1, TAMRA/BHQ-2 abasic DNA cleavage fluorescence; Potency, µM (top dose mostly 65.8 µM), for inactives: at the highest dose activity change, negative = inhibition, most hits filed as inhibitors; hit rate 0.35% among 350,000; AID 2517;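 note: plate controls were vehicle for no effect and reference inhibitor for full effect; nearly all actives have a fitted effect of over 55% in size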
Target sequence (P27695 whole entry, looked up): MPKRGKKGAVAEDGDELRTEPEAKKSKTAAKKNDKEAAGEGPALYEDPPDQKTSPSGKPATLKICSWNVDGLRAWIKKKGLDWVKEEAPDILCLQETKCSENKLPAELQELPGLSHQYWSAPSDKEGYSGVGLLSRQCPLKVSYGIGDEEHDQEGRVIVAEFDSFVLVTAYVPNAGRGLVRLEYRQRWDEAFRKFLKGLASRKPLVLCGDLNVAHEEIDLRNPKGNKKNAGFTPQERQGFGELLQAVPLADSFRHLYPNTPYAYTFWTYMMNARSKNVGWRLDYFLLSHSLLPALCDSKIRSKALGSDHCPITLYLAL
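Measures dequenching upon AP-site incision of a 5'-TAMRA/3'-BHQ-2 THF-containing duplex, 50 nM; human APE1 0.75 nM after 15 min room-temperature exposure to compound; kinetic three-point read at one-minute spacing.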
FEN1 inh: human FEN1 inhibition | P39748 | Recombinant FEN1 flap cleavage, fluorescence, 15 min | Potency, µM (titrated, usually from 114 µM), for inactives: at the highest dose activity change, negative = inhibition, usual class: inhibitors | hit rate 0.35% among 390,000 | AID 588795; note: nearly all actives have a fitted effect of over 65% in size
Target sequence (P39748 whole entry, looked up): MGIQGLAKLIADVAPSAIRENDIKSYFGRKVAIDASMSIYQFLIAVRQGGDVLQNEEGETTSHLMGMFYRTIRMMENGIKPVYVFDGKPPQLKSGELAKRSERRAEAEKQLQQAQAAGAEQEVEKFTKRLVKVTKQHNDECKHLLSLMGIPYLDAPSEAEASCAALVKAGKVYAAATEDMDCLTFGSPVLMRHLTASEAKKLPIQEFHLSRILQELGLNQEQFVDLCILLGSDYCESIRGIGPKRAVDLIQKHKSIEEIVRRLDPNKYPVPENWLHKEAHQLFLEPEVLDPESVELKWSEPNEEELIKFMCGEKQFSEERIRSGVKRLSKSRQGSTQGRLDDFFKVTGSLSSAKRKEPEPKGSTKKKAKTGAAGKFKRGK
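In this screen, 50 nM flap DNA substrate was added to 10 nM FEN1 pretreated with compound for 15 min at room temperature; cleavage was followed with reads at 0 and 15 min, and Hill fitting gave concentration–response parameters.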
WRN inhibitor: blocks human WRN helicase; Q14191; WRN helicase unwinding, fluorescent forked duplex, kinetic; Potency, µM (doses to about 114 µM), for the others: at the top dose activity change, negative = inhibition, actives largely listed as inhibitors; hit rate 0.46% among 360,000; AID 651768; note: nearly all actives have a fitted effect of over 55% in size
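Enzyme (20 nM final) and test compound sit together 15 min at room temperature before substrate addition. Substrate is a single-forked duplex oligonucleotide (100 nM) labelled with fluorophore and quencher, with 2 mM ATP; helicase unwinding raises red fluorescence, read kinetically.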
BLM inh: blocks DNA unwinding by human BLM helicase; Potency, µM (highest dose often 56.1 µM), inactives show at the top dose activity change, negative = inhibition, most hits filed as inhibitors; recombinant BLM DNA unwinding, fluorescence dequenching; hit rate 0.2% among 350,000;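 note: plate controls were vehicle for no effect and no enzyme for full effect; nearly all actives have a fitted effect of over 35% in size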
RECQ1 conf: confirmation of human RECQ1 helicase inhibitors; shares compounds with RECQ1 inh-1; RECQ1 helicase DNA unwinding, fluorescence; Potency, µM (doses to about 229 µM), for inactives: at the top dose activity change, negative = inhibition, usual class: inhibitors; hit rate 28% among 610; AID 2708; note: nearly all actives have a fitted effect of over 45% in size
RECQ1 ADP FP: displaces ADP in a fluorescence polarization counter-screen for RECQ1 hits. hit rate 27% among 530. shares compounds with RECQ1 inh-1. AID 2711. Potency, µM (series often up to 228 µM), inactives show at the top dose activity change, negative = inhibition, hits mostly inhibitors. ADP fluorescence polarization displacement counterscreen; note: nearly all actives have a fitted effect of over 45% in size
RECQ1 inh-2: blocks human RECQ1 DNA unwinding | recombinant RECQ1 DNA unwinding, red fluorescence | hit rate 15% among 1,100 | shares compounds with RECQ1 inh-1 | AID 504841 | Potency, µM (doses to about 119 µM), for the others: top-dose activity, negative = inhibition, most hits filed as inhibitors; note: nearly all actives have a fitted effect of over 50% in size
An asterisk follows results filed as active; i = inactive; ? = inconclusive; nt = no result given; [ ] = dose if it differs, or a comment. Compounds with a hit are over-represented: about 0.87% of the library has one in this group of screens. Calls come from the whole dose curve; as a rule, active = well fitted curve in the direction sought with a large enough effect; inconclusive = small, poorly fitted or top-dose-only effect, or another doubt; inactive = no such curve, though single readings can be large; an effect the other way counts as inactive or inconclusive. Unless noted, % is set by controls: 0 for no effect and ±100 for the full control effect; potency is the fitted concentration of half-maximal effect.

SMILES | RECQ1 inh-1 | APEX1 inh | FEN1 inh | WRN inhibitor | BLM inh | RECQ1 conf | RECQ1 inh-2 | others
COC(=O)C1=C(C)N2C(=O)CSC2=NC1c1ccc2c(c1)OCO2 (centres undefined) | ? | 10% | -1% | -8% | -6% | nt | -16%
Cc1cc(C)nc(SCc2ccc(C(=O)NN=C3CCCC3)cc2)n1 | -7% | -8% | 4% | -2% | -3% | nt | nt
C=CCc1cccc(/C=N/NC(=O)CN2CCN(Cc3ccccc3)CC2)c1O | 22µM* | 19% | nt | nt | -24% | ? | nt | RECQ1 ADP FP=11µM*
O=C1COc2ccc(C(=O)COC(=O)c3ccccn3)cc2N1 | nt | 3% | -1% | 0% | nt | nt | nt
COc1cc2c(C(=O)N3CCN(c4ccc(F)cc4)CC3)cn(CC(C)C)c(=O)c2cc1OC | nt | nt | -4% | nt | -1% | nt | nt
Cc1c(Cl)cccc1NC(=O)c1oc2ccc(S(=O)(=O)N3CCCCCC3)cc2c1C | nt | nt | -16% | nt | -2% | nt | nt
COc1cccc2c1C(=O)c1c(O)c3c(c(O)c1C2=O)C[C@@](O)(C(=O)CO)C[C@@H]3OC1C[C@@H](N)[C@H](O)[C@H](C)O1 (some centres undefined) | 16µM* | 10µM* | nt | nt | 28µM* | nt | nt | RECQ1 ADP FP=0.4µM*
Cn1c(O)c(C2=c3ccccc3=NC2=O)[nH]c1=S | 5% | -3% | 0% | -11% | 1% | nt | nt
Cc1cccc(Nc2nn3c(=O)c4ccccc4nc3s2)c1 | -11% | -3% | 0% | -24% | -8% | nt | nt
Cc1ccc(NC(=O)N(Cc2c[nH]c3ccccc23)C2CCCCCC2)cc1C | nt | nt | -22% | nt | 1% | nt | nt
COc1cccc(N2CC(NC(=O)CCCc3ccccc3)CC2=O)c1 (centres undefined) | nt | nt | 20% | nt | 1% | nt | nt
CC(=O)Nc1ccc(NC(=O)C(C)OC(=O)c2ccccc2NS(=O)(=O)c2cccs2)cc1 (centres undefined) | -9% | -3% | 8% | -17% | -8% | nt | nt
COc1ccc(NC(=O)c2csc(Cc3ccc(Cl)cc3)n2)cc1 | ? | 6% | -12% | 5% | -10% | nt | -48%
CC1=Nc2cc(C(=O)O)ccc2Sc2ccc(Br)cc21 | 0.32µM* | ? | -2% | -8%[57.1 µM] | -6% | 100µM* | -8% | RECQ1 ADP FP=20%[91.9 µM]
Cc1[nH]c(=O)c(C(=O)/C=C/c2ccccc2F)c2c1CCCC2 | 32µM* | 13% | -4% | -8% | -7% | nt | ?
CCCCn1c(SCC(=O)NCc2ccccc2)nc2ccc(N3CCOCC3)cc2c1=O | -13% | 7% | 1% | -9% | -7% | nt | nt
COc1ccc(-n2cccc2/C=C2\C(=N)N3N=C(c4ccco4)SC3=NC2=O)cc1 | ? | 10µM* | ? | ? | 13µM* | nt | 7.1µM*
Cc1cc(C)cc(SCc2noc(C(=O)NCC3CCCO3)c2C(=O)O)c1 (centres undefined) | -8% | -11% | 17% | -2% | -2% | 10% | nt | RECQ1 ADP FP=?
COc1cccc(C(=O)N(Cc2nc(-c3ccc(Cl)cc3)no2)C(C)C)c1OC | nt | nt | -24% | nt | -8% | nt | nt
CCOC(=O)c1ccc(NC(=S)N2CCSC2c2ccc(Cl)cc2)cc1 (centres undefined) | ? | -2% | -13% | -12% | -6% | nt | -10%
COc1ccc(CNC(=O)Nc2ccc(C)cc2)cc1 | -12% | ? | -3% | -2% | 0% | nt | nt
COc1ccc(-n2c(O)c(/C=N/NS(=O)(=O)c3cc(C)ccc3C)c3ccccc3c2=O)cc1OC | 14µM* | ? | ? | 79µM* | -17% | nt | 50µM*
O=C1c2ccccc2C(=O)c2c(NCCCN(CCO)CCO)cccc21 | 20µM* | ? | 20µM* | 25µM* | 16µM* | nt | 18µM*
CSc1ccccc1NC(=O)c1noc2c1CCC2 | ? | 35µM* | ? | ? | -4% | nt | ?
Cc1cc(OCC(F)(F)C(F)(F)C(F)(F)C(F)(F)C(F)(F)C(F)F)nc(N)n1 | 28µM* | 2% | -13% | -9% | -21% | nt | -20%
SMILES | RECQ1 inh-1 | APEX1 inh | FEN1 inh | WRN inhibitor | BLM inh | RECQ1 conf | RECQ1 inh-2 | others
CCOc1ccc(CCNC(=O)CCCn2nc(C)c3sc4ccccc4c3c2=O)cc1 | nt | nt | -13% | nt | 0% | nt | nt
C=CC[C@@H]1C=C[C@H](O/N=C/c2ccc(C(=O)N3[C@H](c4ccc(C)cc4)[C@@H](C)CC[C@H]3C(=O)OC)cc2)[C@@H](CO)O1 | ? | 2% | nt | nt | -10% | nt | -17%
COc1ccccc1-n1cnnc1SCC(=O)c1cc(C)n(Cc2cccs2)c1C | ? | ? | 7% | -14% | -4% | nt | -11%
O=c1nc(/C=C/c2cc([N+](=O)[O-])ccc2Cl)cc(C(F)(F)F)[nH]1 | -11% | -2% | 4% | -26%[57.1 µM] | 0% | nt | nt
CCCc1nc2ccccc2c(C(=O)OCC(=O)Nc2c(C)n(C)n(-c3ccccc3)c2=O)c1CC | -11% | 2% | 8% | 1% | 1% | 12% | nt | RECQ1 ADP FP=14%
O=C1c2ccccc2C(=O)N1CC1c2ccccc2CCN1S(=O)(=O)c1cnc[nH]1 (centres undefined) | -3% | 2% | -2% | 3% | 3% | nt | nt
COc1ccc(CCNC(=O)c2nc(SCc3ccc(F)cc3)ncc2Cl)cc1OC | nt | nt | -11% | nt | -6% | nt | nt
O=C(N/N=C/c1cccc(NC(=O)c2ccc(Cl)cc2)c1)c1ccc(O)cc1 | 18µM* | ? | 5% | -23% | -1% | 112µM* | nt | RECQ1 ADP FP=19%[91.9 µM]
COc1cc2cc3c4c(cc(OC)c(OC)c4c2cc1OC)CCN3C | 11µM* | ? | nt | nt | 4µM* | ? | nt | RECQ1 ADP FP=69%
Cc1ccccc1Nc1oc(-c2ccccc2)nc1-c1cccc2ccccc12 | -2% | 5% | nt | nt | -2% | nt | nt
COc1ccccc1/C=N/NC(=O)c1ccc(NC(=O)c2cccc([N+](=O)[O-])c2)cc1 | -2% | 10% | nt | nt | 0% | nt | nt
CCOC(=O)Cn1c(=O)n(CC2CCCO2)c2nc(-c3ccc(CC)cc3)nc(C(N)=O)c21 (centres undefined) | nt | nt | -2% | nt | -1% | nt | nt
N#C/C(=C\c1ccc(C(=O)O)cc1)c1nc2sc3c(c2c(=O)[nH]1)CCCC3 | 25µM* | ? | ? | ? | ? | nt | ?
Cc1ccc(-c2cc3c(N4CCN(c5cc(C)ccc5C)CC4)nccn3n2)cc1 | nt | nt | -13% | nt | -6% | nt | nt
COc1ccc(Cl)cc1NC(=O)Cn1c2ncccc2c(=O)n1-c1ccc(C)c(C)c1 | nt | nt | 0% | nt | -1% | nt | nt
